Test in all cases: NCI-60 one-dose screen, 48 h (100 = growth as untreated, 0 = no growth, -100 = all killed)
Test [1] relates to RPMI-8226 leukemia. The following applies: 10 µM unless noted.
Test [2] deals with OVCAR-8 ovarian. The following applies: 10 µM unless noted.
Test [3] concerns OVCAR-5 ovarian. The following applies: 10 µM unless noted.
For test [4], the system named is OVCAR-4 ovarian. The following applies: 10 µM unless noted.
Test [5] has as its system IGROV1 ovarian. The following applies: 10 µM unless noted.
In test [6] the test system is OVCAR-3 ovarian. The conditions noted are these: 10 µM unless noted.
Test [7] deals with HS 578T breast. The following applies: 10 µM unless noted.
The test system of test [8] is NCI/ADR-RES ovarian. The conditions noted are these: 10 µM unless noted.
For test [9], the system named is T-47D breast. The conditions noted are these: 10 µM unless noted.
Test [10] relates to BT-549 breast. The following applies: 10 µM unless noted.
The subject of test [11] is MDA-MB-435 melanoma. The following applies: 10 µM unless noted.
Test [12] concerns SW-620 colon. The following applies: 10 µM unless noted.
Test [13] has as its system MCF7 breast. The conditions noted are these: 10 µM.
Test [14] deals with HCT-116 colon. The conditions noted are these: 10 µM unless noted.
In test [15] the test system is HCC-2998 colon. The following applies: 10 µM unless noted.
Test [16] relates to KM12 colon. The following applies: 10 µM unless noted.
The test system of test [17] is SK-OV-3 ovarian. The following applies: 10 µM unless noted.

Molecules are shown by their SMILES. Compounds without any hit were thinned out: in the full panel of roughly 83,000, 20% have a hit.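 Step 1: grow cells in 96-well plates. Step 2: add test compound at a single concentration. Step 3: incubate 48 h. Step 4: record percent growth.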 A number with no mark means an inactive call. Active and inactive are the calls of the source. How the source made its calls: active means growth percent below 10; inactive means the rest.

In the case of `COc1cc(/C=C2\CN(C)C/C(=C\c3cc(CN4CCCCC4)c(O)c(OC)c3)C2=O)cc(CN2CCCCC2)c1O`, the growth in test [1] was 25.9%; in test [2], 39.2%; in test [3], 38.8%; in test [4] it was 38.6%; in test [5], 68.4%; in test [6], 7.74% (active). Besides, the growth in test [7] is 81.9%; in test [8], 70.7%; in test [9], 67.2%; in test [10], 61.3%; in test [11], 2.5% (active); in test [12], 20%. Moreover, the growth is 11.7% in test [13], 30.7% in [14], 16.1% in [15] and 5.98% (active) in test [16].

In the case of `CS(=O)(=O)Nc1ccc(C(=O)NC(C(=O)NO)c2ccc(-c3cccc(F)c3)cc2)cc1` (configuration not stated), the growth is 82.8% in test [1]; 97.3% in test [2]; 31.6% in [3]; 70.9% in test [4]; 39.6% in test [5]; 64.7% in test [6]. Moreover, the growth in test [7] is 73%; in test [8], 66.6%; in test [9], 82.4%; in [10], 94.1%; in test [11], 54.5%; in [12], 51.2%. Besides, the growth in test [13] is 66.7%; in test [14] it was 39.1%; in [15], 62.6%; in test [16], 58.2%.

On to `NCCNc1nc2ccccc2c2c(=O)c3cc(F)cc(Cl)c3sc12`, for which the growth in test [1] is -33.1% (active); in [2], -49.2% (active); in [3] it was -81.6% (active); in test [4], -73.4% (active); in test [5], 71.9%; in [6], -88.6% (active). Also, the growth was 59.9% in test [7]; -44.9% (active) in test [8]; -45.6% (active) in test [9]; 84.8% in test [10]; -95.2% (active) in test [11]; -78.9% (active) in [12]. The growth in [13] is -91.6% (active); in [14], -89.6% (active); in test [15], 16.2%; in test [16] it was -82.6% (active).

Turning to `O=C(NN1C(=O)CSC1c1ccc(Cl)cc1)c1[nH]c2ccc(F)cc2c1-c1ccccc1` (configuration not stated), the growth in [1] was 25%; in test [2], 35.2%; in test [3], 72%; in test [4], 47.4%; in [17], 87.2%; in [7], 94.6%. Moreover, the growth in test [8] is 43.3%; in [9], 52.1%; in [10], 50.9%; in test [11], 44.9%; in [12], 77.8%; in test [13], 14.6%. Besides, the growth was 31.6% in test [14], 6.69% (active) in [15] and 44.8% in test [16].

Take `O=C(Nc1ccc(I)cc1F)c1cc(F)ccc1O`: the growth in test [1] was -33.8% (active); in test [2], 6.16% (active); in test [3], 23.6%; in test [4], 12.4%; in test [17], -6.45% (active); in [6], 6.68% (active). Moreover, the growth in test [7] was -3.33% (active); in test [8], 4.19% (active); in [9], -12.4% (active); in test [11], -5.16% (active); in [12], 7.82% (active); in test [13], 0.117% (active). Further, the values for the growth in test [14], in test [15] and in test [16] were -6.74% (active), 8.95% (active) and -11.4% (active), respectively.

Take `c1ccc2c(c1)oc1cc3sccc3nc12`: the growth in test [1] is 99.4%; in test [2], 101%; in test [3], 109%; in test [4] it was 102%; in [5], 95.8%; in [6], 107%. Also, the growth was 101% in test [7]; 102% in test [8]; 101% in [9]; 89.5% in [10]; 99.7% in [11]; 96.6% in test [12]. Further, the growth was 99.8% in test [13], 96.7% in test [14], 118% in test [15] and 108% in [16].

In the case of `CCN1C(=O)N(c2ccccc2)C2Nn3c(s/c(=C4\C(=O)N(C(C)C)c5ccccc54)c3=O)=NC21` (configuration not stated), the growth in [1] is 97.7%; in test [2], 103%; in [3], 102%; in [4], 105%; in test [5] it was 99.6%; in [6], 117%. Besides, the growth in test [7] was 99.7%; in test [8], 109%; in test [9], 102%; in test [10], 107%; in test [11], 99.7%; in [12], 98.7%. The growth is 98.8% in [13], 105% in [14], 112% in test [15] and 105% in test [16].

Take `C#CCn1cc(C=C2C(=O)NC(=O)NC2=O)c2cc(Cl)ccc21`: the growth in test [1] is 70.3%; in test [2], 87.5%; in test [3] it was 74.3%; in test [4], 75.9%; in test [5] it was 82.8%; in test [6] it was 88.5%. Further, the growth in [7] was 84%; in test [8], 99.8%; in test [9], 60.8%; in [10], 64.6%; in [11], 88.3%; in test [12] it was 97.7%. Also, the growth was 72.4% in test [13], 71.5% in test [14], 95.6% in test [15] and 85.6% in [16].

On to `O=C(/C=C/c1ccc(Cl)cc1)c1ccc(Nc2nc(NCCO)nc(Nc3ccc(Cl)cc3)n2)cc1`, for which the growth in test [1] is -3.49% (active); in [2], 70.8%; in [3], 94.3%; in test [4], 52.8%; in test [5], 80.1%; in test [6], 63.2%. For the same molecule, the growth in test [7] is 77.2%; in [8], 84.6%; in [9], 36.1%; in [10] it was 68%; in test [11], 62.2%; in [12] it was 62.6%. The growth in test [13] is -31.3% (active); in test [14], -78.9% (active); in test [15], 20.2%; in [16], 18.7%.

The values are drawn from PubChem BioAssay (NCI).
